The full data set covers some 7,900 targets. This sample favours those with a hit. About 0.6% of all pairs of compound and target were hits.
Legend:
Assay in all cases: log2 fold change, soluble protein after heating vs DMSO (PISA); higher = thermal stabilisation; K562 cells, 10 uM, 30 min; active = over 0.2 and 3.5 SD of the protein, either way, in both replicates (recomputed)
[1] = compound: CN1CCN(CCOc2cc(OC3CCOCC3)c3c(Nc4c(Cl)ccc5c4OCO5)ncnc3c2)CC1 [saracatinib]
Method in brief: (§1)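 K562 cells (2×10^6 cells/mL) were treated with 10 μM compound for 30 min, and aliquots were heated for 3 min over 48°C-58°C. Pooled aliquots were extracted in PBS with 0.5% NP-40 at 4°C, and the supernatant after 21,000xg for 90 min was measured by TMTpro 16plex LC-MS/MS with channel sums equalised. Reported thermal stability, relative to control samples and from duplicates, is a log2 fold change.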

[2] = compound: CN1CCN(c2nc(C3=C(c4c[nH]c5ccccc45)C(=O)NC3=O)c3ccccc3n2)CC1 [sotrastaurin]
Method in brief: as §1

[3] = compound: CN1CC[C@H](c2c(O)cc(O)c3c(=O)cc(-c4ccccc4Cl)oc23)[C@H](O)C1 [alvocidib]
Method in brief: as §1

[4] = compound: CN1CCc2c(c3ccccc3n2Cc2ccc(C(=O)NO)cc2)C1 [Tubastatin A]
Method in brief: as §1

[5] = compound: CNC(=O)C1=CC=CC=C1NC2=NC(=NC=C2Cl)NC3=C(C=C(C=C3)N4CCOCC4)OC
Method in brief: as §1

[6] = compound: CNC(=O)c1ccc(Nc2ncc(C(F)(F)F)c(NCc3nccnc3N(C)S(C)(=O)=O)n2)cc1 [defactinib]
Method in brief: as §1

[7] = compound: CNCc1ccc(-c2[nH]c3cc(F)cc4c3c2CCNC4=O)cc1 [rucaparib]
Method in brief: as §1

[8] = compound: CNc1nc(-c2ccc3c(N)n[nH]c3c2)cc(N2C[C@@H](C(=O)NC3CCCCC3)CC[C@H]2C)n1
Method in brief: as §1

[9] = compound: COC(=O)N[C@@H](C)CNc1nccc(-c2cn(C(C)C)nc2-c2cc(Cl)cc(NS(C)(=O)=O)c2F)n1 [encorafenib]
Method in brief: as §1

[10] = compound: COC(=O)[C@H](CCSC)NC(=O)C1=C(C=C(C=C1)NC[C@H](CS)N)C2=CC=CC=C2
Method in brief: as §1

[11] = compound: COC1=CC=C(C=C1)CN2C=CC3=C2C=C(C=C3)C(=O)NO
Method in brief: as §1

[12] = compound: CON(C)C(=O)N1N=C(c2cc(F)ccc2F)S[C@@]1(CCCN)c1ccccc1 [filanesib]
Method in brief: as §1

[13] = compound: CO[C@H]1C[C@@H]2CC[C@@H](C)[C@@](O)(O2)C(=O)C(=O)N2CCCC[C@H]2C(=O)O[C@H]([C@H](C)C[C@@H]2CC[C@H](n3cnnn3)[C@H](OC)C2)CC(=O)[C@H](C)/C=C(\C)[C@@H](O)[C@@H](OC)C(=O)[C@H](C)C[C@H](C)/C=C/C=C/C=C/1C [zotarolimus]
Method in brief: as §1

[14] = compound: COc1cc(C(=O)O)ccc1NC(=O)[C@@H]1N[C@@H](CC(C)(C)C)[C@](C#N)(c2ccc(Cl)cc2F)[C@H]1c1cccc(Cl)c1F [idasanutlin]
Method in brief: as §1

[15] = compound: COc1cc(Nc2ncc3c(n2)-c2ccc(Cl)cc2C(c2c(F)cccc2OC)=NC3)ccc1C(=O)O [alisertib]
Method in brief: as §1

[16] = compound: COc1cc2nc(-c3cc(F)ccc3O)nc(N[C@@H]3CNC[C@H]3C(C)(C)O)c2cc1OC
Method in brief: as §1

[17] = compound: COc1cc2ncnc(Nc3ccc(F)c(Cl)c3)c2cc1OCCCN1CCOCC1 [gefitinib]
Method in brief: as §1

[18] = compound: COc1cccc2cc(-c3nc([C@H]4CC[C@H](C(=O)O)CC4)n4ncnc(N)c34)[nH]c12
Method in brief: as §1

[19] = compound: CS(=O)(=O)CCNCc1ccc(-c2ccc3ncnc(Nc4ccc(OCc5cccc(F)c5)c(Cl)c4)c3c2)o1 [lapatinib]
Method in brief: as §1

[20] = compound: CS(=O)(=O)N1CCN(Cc2cc3nc(-c4cccc5[nH]ncc45)nc(N4CCOCC4)c3s2)CC1 [pictilisib]
Method in brief: as §1

Measured: log2 fold change

SPAST (UniProt Q9UBP0)
Sequence of UniProt Q9UBP0 (Q9UBP0 whole entry, looked up): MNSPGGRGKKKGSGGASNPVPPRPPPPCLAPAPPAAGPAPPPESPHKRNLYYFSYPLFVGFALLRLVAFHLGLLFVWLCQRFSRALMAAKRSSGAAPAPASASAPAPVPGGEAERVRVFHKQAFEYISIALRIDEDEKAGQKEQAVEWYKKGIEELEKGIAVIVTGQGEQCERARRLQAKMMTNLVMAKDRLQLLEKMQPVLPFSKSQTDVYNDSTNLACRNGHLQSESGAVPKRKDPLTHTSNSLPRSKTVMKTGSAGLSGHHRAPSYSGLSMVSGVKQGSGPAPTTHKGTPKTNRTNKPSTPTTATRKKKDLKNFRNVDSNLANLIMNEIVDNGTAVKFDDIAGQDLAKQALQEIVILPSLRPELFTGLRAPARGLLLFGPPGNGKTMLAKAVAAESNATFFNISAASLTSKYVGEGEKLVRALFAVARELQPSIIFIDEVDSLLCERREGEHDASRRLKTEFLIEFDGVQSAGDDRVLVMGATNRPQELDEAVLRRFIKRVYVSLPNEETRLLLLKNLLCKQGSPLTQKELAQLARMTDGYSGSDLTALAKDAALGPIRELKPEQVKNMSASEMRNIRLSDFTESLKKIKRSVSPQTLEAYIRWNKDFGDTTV
inactive: [1] -0.016 | [2] -0.015 | [3] -0.203 | [4] 0.003 | [5] -0.01 | [6] -0.056 | [7] 0.073 | [8] 0.115 | [9] 0.038 | [10] -0.037 | [11] 0.03 | [12] -0.028 | [13] -0.006 | [14] -0.038 | [15] -0.1 | [16] 0.096 | [17] -0.019 | [18] -0.042 | [19] -0.019 | [20] -0.041

SSR4 (UniProt P51571)
Sequence of UniProt P51571 (P51571 whole entry, looked up): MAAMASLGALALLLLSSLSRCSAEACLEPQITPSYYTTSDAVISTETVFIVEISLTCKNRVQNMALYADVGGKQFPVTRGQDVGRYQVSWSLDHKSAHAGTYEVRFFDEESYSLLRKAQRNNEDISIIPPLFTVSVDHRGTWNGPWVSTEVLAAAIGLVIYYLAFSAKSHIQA
inactive: [1] -0.008 | [2] 0.013 | [3] -0.035 | [4] 0.006 | [5] 0.014 | [6] 0.015 | [7] 0 | [8] 0.004 | [9] -0.028 | [10] -0.007 | [11] -0.015 | [12] -0.052 | [13] 0.036 | [14] -0.012 | [15] -0.004 | [16] 0.08 | [17] -0.023 | [18] 0.047 | [19] -0.05 | [20] 0.106

TLK2 isoform 2 (UniProt Q86UE8)
inactive: [1] 0.048 | [2] -0.012 | [3] -0.027 | [4] 0.014 | [5] -0.031 | [6] 0 | [7] -0.051 | [8] -0.003 | [9] -0.006 | [10] 0 | [11] -0.019 | [12] 0.038 | [13] 0.032 | [14] 0.087 | [15] 0.115 | [16] -0.036 | [17] 0.007 | [18] 0.06 | [19] 0.041 | [20] -0.071

THRAP3 (UniProt Q9Y2W1)
Sequence of UniProt Q9Y2W1 (Q9Y2W1 whole entry, looked up): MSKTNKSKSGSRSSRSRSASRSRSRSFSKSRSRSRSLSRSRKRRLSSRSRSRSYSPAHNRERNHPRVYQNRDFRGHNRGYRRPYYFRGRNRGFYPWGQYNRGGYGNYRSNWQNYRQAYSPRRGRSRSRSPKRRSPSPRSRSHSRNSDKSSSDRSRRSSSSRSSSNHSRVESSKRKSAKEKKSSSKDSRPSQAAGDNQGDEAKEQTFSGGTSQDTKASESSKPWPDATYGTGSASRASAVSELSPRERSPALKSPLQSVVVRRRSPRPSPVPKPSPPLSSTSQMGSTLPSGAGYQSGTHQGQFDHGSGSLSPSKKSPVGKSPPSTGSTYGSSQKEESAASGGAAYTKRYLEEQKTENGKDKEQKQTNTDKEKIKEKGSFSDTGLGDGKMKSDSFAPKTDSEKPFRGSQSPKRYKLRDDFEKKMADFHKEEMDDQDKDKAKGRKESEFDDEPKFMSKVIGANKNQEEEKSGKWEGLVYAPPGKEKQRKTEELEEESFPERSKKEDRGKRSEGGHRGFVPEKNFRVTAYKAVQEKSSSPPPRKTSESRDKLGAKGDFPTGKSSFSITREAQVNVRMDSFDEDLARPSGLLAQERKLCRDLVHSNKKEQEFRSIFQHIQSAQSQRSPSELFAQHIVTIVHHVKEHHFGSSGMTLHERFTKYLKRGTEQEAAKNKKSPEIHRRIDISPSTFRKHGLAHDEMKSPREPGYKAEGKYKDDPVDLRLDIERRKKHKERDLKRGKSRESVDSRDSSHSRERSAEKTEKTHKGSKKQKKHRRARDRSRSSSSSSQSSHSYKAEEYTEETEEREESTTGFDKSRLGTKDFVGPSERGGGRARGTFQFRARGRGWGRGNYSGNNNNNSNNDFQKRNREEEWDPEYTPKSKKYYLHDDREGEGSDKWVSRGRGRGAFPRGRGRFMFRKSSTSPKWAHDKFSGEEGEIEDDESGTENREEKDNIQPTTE
inactive: [1] 0.035 | [2] 0.008 | [3] 0.094 | [4] 0.048 | [5] -0.266 | [6] -0.29 | [7] -0.002 | [8] -0.047 | [9] -0.015 | [10] 0.019 | [11] 0.087 | [12] 0.155 | [13] -0.117 | [14] 0.12 | [15] -0.095 | [16] -0.127 | [17] 0.15 | [18] 0.13 | [19] 0.066 | [20] 0.005

TCOF1 isoform 4 (UniProt Q13428)
inactive: [1] 0.016 | [2] -0.064 | [3] 0.012 | [4] 0.013 | [5] -0.006 | [6] -0.033 | [7] 0.02 | [8] -0.038 | [9] 0.002 | [10] 0.026 | [11] 0.002 | [12] 0.028 | [13] -0.011 | [14] 0.092 | [15] -0.061 | [16] -0.051 | [17] -0.01 | [18] -0.002 | [19] 0.017 | [20] 0.028

SNX9 (UniProt Q9Y5X1)
inactive: [1] 0.01 | [2] -0.064 | [3] -0.069 | [4] -0.025 | [5] 0.038 | [6] -0.112 | [7] 0.058 | [8] -0.005 | [9] 0.049 | [10] 0 | [11] -0.002 | [12] -0.017 | [13] 0.004 | [14] -0.01 | [15] -0.013 | [16] 0.019 | [17] 0.038 | [18] -0.059 | [19] -0.034 | [20] -0.036

TECR (UniProt Q9NZ01)
Sequence of UniProt Q9NZ01 (Q9NZ01 whole entry, looked up): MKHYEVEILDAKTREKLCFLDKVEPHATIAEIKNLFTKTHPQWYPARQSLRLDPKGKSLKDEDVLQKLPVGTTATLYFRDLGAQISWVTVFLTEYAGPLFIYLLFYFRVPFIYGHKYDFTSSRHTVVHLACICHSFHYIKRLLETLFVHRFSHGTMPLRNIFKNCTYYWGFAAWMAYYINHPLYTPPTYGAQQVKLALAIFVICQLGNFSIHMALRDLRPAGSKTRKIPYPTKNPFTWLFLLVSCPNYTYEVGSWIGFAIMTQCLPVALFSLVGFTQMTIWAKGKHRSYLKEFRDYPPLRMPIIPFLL
inactive: [1] -0.018 | [2] -0.007 | [3] -0.02 | [4] -0.035 | [5] -0.07 | [6] -0.022 | [7] 0.03 | [8] -0.017 | [9] 0.045 | [10] -0.028 | [11] -0.031 | [12] -0.169 | [13] -0.041 | [14] -0.111 | [15] -0.028 | [16] -0.102 | [17] -0.027 | [18] 0.034 | [19] -0.012 | [20] -0.102

SNX12 isoform 1 (UniProt Q9UMY4)
Sequence of UniProt Q9UMY4 (Q9UMY4 whole entry, looked up): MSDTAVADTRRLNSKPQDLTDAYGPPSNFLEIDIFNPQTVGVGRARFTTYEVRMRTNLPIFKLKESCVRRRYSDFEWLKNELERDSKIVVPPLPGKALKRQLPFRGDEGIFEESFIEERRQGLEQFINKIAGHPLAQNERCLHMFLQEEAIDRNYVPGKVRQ
inactive: [1] 0.035 | [2] 0.07 | [3] 0 | [4] 0.013 | [5] 0.059 | [6] -0.025 | [7] -0.025 | [8] -0.028 | [9] 0.15 | [10] -0.037 | [11] -0.029 | [12] -0.027 | [13] -0.007 | [14] 0.039 | [15] 0.005 | [16] -0.008 | [17] 0.035 | [18] 0.09 | [19] -0.006 | [20] -0.002

SUOX (UniProt P51687)
Sequence of UniProt P51687 (P51687 whole entry, looked up): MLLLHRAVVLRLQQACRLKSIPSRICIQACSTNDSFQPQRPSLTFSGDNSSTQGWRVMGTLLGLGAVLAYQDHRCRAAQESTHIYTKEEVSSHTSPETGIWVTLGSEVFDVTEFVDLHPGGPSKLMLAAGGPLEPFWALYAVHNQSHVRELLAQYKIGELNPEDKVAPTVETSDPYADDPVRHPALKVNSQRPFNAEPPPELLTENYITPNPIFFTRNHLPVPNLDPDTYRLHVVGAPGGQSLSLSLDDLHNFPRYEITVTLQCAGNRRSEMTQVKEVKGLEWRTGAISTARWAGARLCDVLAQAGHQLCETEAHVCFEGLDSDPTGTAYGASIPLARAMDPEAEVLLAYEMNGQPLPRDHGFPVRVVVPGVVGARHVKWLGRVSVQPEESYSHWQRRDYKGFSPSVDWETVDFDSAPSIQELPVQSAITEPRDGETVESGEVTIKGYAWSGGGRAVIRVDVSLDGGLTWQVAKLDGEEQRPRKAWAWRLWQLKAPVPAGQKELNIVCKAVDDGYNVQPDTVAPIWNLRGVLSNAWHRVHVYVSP
inactive: [1] 0.02 | [2] 0.013 | [3] -0.047 | [4] -0.031 | [5] -0.01 | [6] 0.031 | [7] -0.037 | [8] -0.022 | [9] 0.001 | [10] 0.042 | [11] -0.321 | [12] -0.014 | [13] 0.02 | [14] 0.013 | [15] -0.014 | [16] 0.088 | [17] 0.007 | [18] 0.022 | [19] -0.088 | [20] 0.158

SRSF2 (UniProt Q01130)
Sequence of UniProt Q01130 (Q01130 whole entry, looked up): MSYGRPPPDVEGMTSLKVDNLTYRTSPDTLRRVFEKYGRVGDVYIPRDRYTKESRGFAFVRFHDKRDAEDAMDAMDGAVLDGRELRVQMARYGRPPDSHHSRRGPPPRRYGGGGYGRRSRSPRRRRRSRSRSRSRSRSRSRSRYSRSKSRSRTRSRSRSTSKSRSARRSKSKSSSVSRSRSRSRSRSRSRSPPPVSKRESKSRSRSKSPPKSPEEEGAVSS
inactive: [1] -0.008 | [2] 0.089 | [3] 0.218 | [4] -0.034 | [5] -0.1 | [6] 0.052 | [7] 0.078 | [8] -0.001 | [9] -0.013 | [10] 0.076 | [11] -0.071 | [12] 0.118 | [13] 0 | [14] 0.123 | [15] -0.076 | [16] -0.003 | [17] 0.038 | [18] 0.024 | [19] 0.039 | [20] 0.027

SLC25A36 (UniProt Q96CQ1)
Sequence of UniProt Q96CQ1 (Q96CQ1 whole entry, looked up): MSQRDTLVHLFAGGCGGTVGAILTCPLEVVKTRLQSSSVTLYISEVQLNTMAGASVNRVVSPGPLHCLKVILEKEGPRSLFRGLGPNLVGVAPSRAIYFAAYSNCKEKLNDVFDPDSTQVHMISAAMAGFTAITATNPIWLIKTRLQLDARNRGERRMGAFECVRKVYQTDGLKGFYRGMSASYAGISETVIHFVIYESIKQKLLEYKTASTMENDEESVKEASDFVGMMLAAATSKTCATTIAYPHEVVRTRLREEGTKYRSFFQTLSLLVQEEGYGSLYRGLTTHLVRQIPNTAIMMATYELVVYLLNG
inactive: [1] 0.233 | [2] -0.057 | [3] -0.018 | [4] -0.027 | [5] 0.013 | [6] 0.011 | [7] 0.066 | [8] 0.016 | [9] -0.055 | [10] 0.162 | [11] 0.006 | [12] -0.069 | [13] 0.013 | [14] -0.064 | [15] -0.03 | [16] 0.083 | [17] -0.014 | [18] 0.001 | [19] 0.107 | [20] 0.052

TBRG4 (UniProt Q969Z0)
Sequence of UniProt Q969Z0 (Q969Z0 whole entry, looked up): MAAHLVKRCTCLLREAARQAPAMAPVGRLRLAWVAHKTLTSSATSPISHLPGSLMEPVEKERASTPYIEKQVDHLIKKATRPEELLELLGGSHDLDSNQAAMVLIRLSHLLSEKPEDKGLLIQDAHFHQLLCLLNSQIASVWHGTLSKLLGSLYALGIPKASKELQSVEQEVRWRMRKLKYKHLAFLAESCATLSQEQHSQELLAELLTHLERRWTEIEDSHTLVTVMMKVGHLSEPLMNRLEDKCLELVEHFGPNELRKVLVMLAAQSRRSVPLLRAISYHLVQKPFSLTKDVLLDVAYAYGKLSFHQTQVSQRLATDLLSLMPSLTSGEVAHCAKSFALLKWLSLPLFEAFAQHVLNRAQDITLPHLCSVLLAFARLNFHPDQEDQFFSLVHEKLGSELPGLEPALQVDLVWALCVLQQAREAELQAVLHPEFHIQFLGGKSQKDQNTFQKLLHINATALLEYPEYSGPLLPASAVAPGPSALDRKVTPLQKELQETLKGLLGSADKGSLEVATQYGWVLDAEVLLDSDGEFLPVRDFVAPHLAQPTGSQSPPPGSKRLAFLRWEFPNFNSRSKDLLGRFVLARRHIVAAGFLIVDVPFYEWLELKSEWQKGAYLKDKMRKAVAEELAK
inactive: [1] -0.093 | [2] -0.431 | [3] -0.345 | [4] 0.044 | [5] -0.177 | [6] -0.25 | [7] 0.008 | [8] -0.144 | [9] 0.071 | [10] -0.062 | [11] 0.062 | [12] -0.551 | [13] -0.007 | [14] -0.021 | [15] 0.032 | [16] -0.274 | [17] -0.121 | [18] 0.073 | [19] -0.051 | [20] -0.036

SRSF11 (UniProt Q05519)
Sequence of UniProt Q05519 (Q05519 whole entry, looked up): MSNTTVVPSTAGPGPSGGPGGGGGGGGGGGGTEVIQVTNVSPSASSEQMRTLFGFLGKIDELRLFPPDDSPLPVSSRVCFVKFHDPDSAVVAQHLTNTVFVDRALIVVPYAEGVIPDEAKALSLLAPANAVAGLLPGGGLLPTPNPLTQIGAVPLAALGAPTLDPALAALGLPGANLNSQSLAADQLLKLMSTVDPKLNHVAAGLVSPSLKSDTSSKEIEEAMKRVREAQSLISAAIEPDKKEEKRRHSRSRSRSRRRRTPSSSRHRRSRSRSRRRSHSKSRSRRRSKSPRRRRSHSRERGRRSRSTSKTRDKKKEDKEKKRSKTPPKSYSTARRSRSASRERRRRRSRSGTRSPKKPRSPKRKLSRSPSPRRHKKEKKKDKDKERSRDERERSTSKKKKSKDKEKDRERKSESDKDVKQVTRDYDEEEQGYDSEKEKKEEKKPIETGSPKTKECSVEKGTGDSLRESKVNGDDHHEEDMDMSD
inactive: [1] 0.062 | [2] -0.059 | [3] -0.209 | [4] 0.015 | [5] -0.243 | [6] -0.174 | [7] 0.005 | [8] -0.089 | [9] -0.016 | [10] -0.045 | [11] 0.084 | [12] 0.093 | [13] 0.012 | [14] -0.021 | [15] -0.079 | [16] 0.017 | [17] 0.023 | [18] 0.018 | [19] 0 | [20] -0.164

STRN (UniProt O43815)
inactive: [1] 0.022 | [2] 0.026 | [3] -0.097 | [4] 0.013 | [5] -0.007 | [6] -0.076 | [7] -0.007 | [8] -0.026 | [9] 0.017 | [10] -0.017 | [11] -0.002 | [12] -0.002 | [13] 0.052 | [14] -0.018 | [15] -0.083 | [16] -0.003 | [17] 0.02 | [18] 0.017 | [19] 0.015 | [20] 0.006

SP3 (UniProt Q02447)
inactive: [1] 0.048 | [2] -0.122 | [3] 0.033 | [4] -0.205 | [5] -0.032 | [6] 0.042 | [7] -0.004 | [8] -0.05 | [9] -0.053 | [10] 0.04 | [11] -0.001 | [12] -0.008 | [13] -0.024 | [14] 0.052 | [15] -0.084 | [16] 0.037 | [17] -0.038 | [18] -0.04 | [19] 0.016 | [20] 0.041

SLC25A39 (UniProt Q9BZJ4)
Sequence of UniProt Q9BZJ4 (Q9BZJ4 whole entry, looked up): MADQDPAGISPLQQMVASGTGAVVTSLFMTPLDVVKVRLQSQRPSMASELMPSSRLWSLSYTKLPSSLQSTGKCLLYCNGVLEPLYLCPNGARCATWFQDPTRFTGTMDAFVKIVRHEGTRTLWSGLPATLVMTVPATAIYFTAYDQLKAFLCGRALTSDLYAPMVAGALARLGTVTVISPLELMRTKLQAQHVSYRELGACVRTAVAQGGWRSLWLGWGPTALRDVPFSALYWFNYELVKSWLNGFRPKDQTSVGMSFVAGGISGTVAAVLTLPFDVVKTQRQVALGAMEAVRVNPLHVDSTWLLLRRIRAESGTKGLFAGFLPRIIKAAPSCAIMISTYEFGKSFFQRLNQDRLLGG
inactive: [1] 0.107 | [2] -0.076 | [3] 0.134 | [4] -0.18 | [5] -0.118 | [6] -0.044 | [7] -0.01 | [8] 0.015 | [9] 0.005 | [10] 0.041 | [11] -0.069 | [12] -0.255 | [13] 0.073 | [14] -0.115 | [15] 0.123 | [16] -0.49 | [17] -0.344 | [18] 0.224 | [19] -0.044 | [20] -0.072
